Test results reported in PubChem BioAssay (NCI).
About 79,000 compounds went through this panel and 15% of them were active in at least one assay; those are over-represented in the sample as a whole. A number with no mark means an inactive call. Activity calls are given as the source filed them. No stated cut-off is given here; in the data, active means growth inhibition above about 70%; inactive means the rest.

Legend:
[1] = NCI Yeast Anticancer Drug Screen. Data for the rad50 strain (AID 155);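 further: 0% = growth of vehicle-only cultures of the same strain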; conditions: S. cerevisiae rad50 strain growth inhibition, hits give high values
Outline: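 DNA repair mutant yeast, compound exposure, growth read-out; inhibition is taken relative to vehicle.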

[2] = NCI Yeast Anticancer Drug Screen. Data for the mec2-1 strain (AID 157); conditions: S. cerevisiae mec2-1 strain, hits give high values
Outline: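 Test agents were screened against the mec2-1 yeast strain, with defined DNA repair or cell cycle alteration. Growth was scored as inhibition against vehicle-only controls.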

[3] = NCI Yeast Anticancer Drug Screen. Data for the sgs1 mgt1 strain (AID 161);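 further: 0% = growth of cultures given vehicle only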; conditions: S. cerevisiae sgs1 mgt1 strain, hits give high values
Outline: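 Mutant yeast exposed to compound; growth scored against vehicle-only wells.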

[4] = NCI Yeast Anticancer Drug Screen. Data for the cln2 rad14 strain (AID 165);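 further: 0% = growth equal to vehicle treated cultures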; conditions: S. cerevisiae cln2 rad14 strain, hits give high values
Outline: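 Growth of compound-exposed yeast (cln2 rad14 genotype) measured and expressed as inhibition relative to vehicle.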

[5] = NCI Yeast Anticancer Drug Screen. Data for the bub3 strain (AID 167); conditions: S. cerevisiae bub3 mutant strain, hits give high values
Outline: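 In this screen, a yeast mutant lacking normal mitotic checkpoint function is challenged with compound. Relative growth versus vehicle gives the inhibition value.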

[6] = NCI Yeast Anticancer Drug Screen. Data for the mlh1 rad18 strain (AID 175); conditions: S. cerevisiae mlh1 rad18 strain growth inhibition, hits give high values
Outline: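 In this whole-cell yeast screen, a strain with altered DNA damage repair is challenged with compound, and its growth is measured against matched vehicle-treated controls.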

[7] = at 5.0 µM (retest, dose inferred, filed as 0.5)
[8] = at 50.0 µM (retest, dose inferred, filed as 5.0)

SMILES | growth inhibition [1, 7] | growth inhibition [1, 8] | growth inhibition ([1]; at 50.0 µM) | growth inhibition [2, 7] | growth inhibition [2, 8] | growth inhibition ([2]; at 50.0 µM) | growth inhibition [3, 7] | growth inhibition [3, 8] | growth inhibition ([3]; at 50.0 µM) | growth inhibition [4, 7] | growth inhibition [4, 8] | growth inhibition ([4]; at 50.0 µM) | growth inhibition [5, 7] | growth inhibition [5, 8] | growth inhibition ([5]; at 50.0 µM) | growth inhibition [6, 7] | growth inhibition [6, 8] | growth inhibition ([6]; at 50.0 µM)
CN(C)C(=O)Oc1c(Cl)cc(Cl)c(Cl)c1Cl | 4% | 16% | 13.9% | 1% | 9% | -10.9% | 6% | 12% | 22% | 5% | 7% | 36.1% | 2% | 8% | -36% | 19% | 28% | 37.5%
FC(F)(F)c1nnn[n-]1.[Au+].c1ccc([PH+](c2ccccc2)c2ccccc2)cc1 | 99% (active) | 97% (active) | 97.6% (active) | 100% (active) | 97% (active) | 97.2% (active) | 99% (active) | 98% (active) | 95.6% (active) | 99% (active) | 96% (active) | 94.5% (active) | 98% (active) | 97% (active) | 96.3% (active) | 99% (active) | 97% (active) | 94.7% (active)
CC(C)NCC(O)c1ccccc1Cl (configuration not stated) | 3% | 2% | 5.4% | 2% | -2% | -11.3% | 0% | 3% | -3.35% | 0% | -2% | 32.9% | -2% | -4% | -6.2% | 8% | 3% | 14.1%
CCC(C)(c1ccc(O)cc1)c1ccc(O)cc1 | 13% | 98% (active) | 98.9% (active) | -5% | 99% (active) | 99.5% (active) | 3% | 98% (active) | 98.8% (active) | 21% | 98% (active) | 99% (active) | 43% | 99% (active) | 96.4% (active) | 14% | 99% (active) | 98.7% (active)
